Data published in PubChem BioAssay (NCATS).
Results filed as inconclusive are left out. Calls of active or inactive are those of the source. Calls come from the whole dose curve; as a rule, active = well fitted inhibition curve with a large enough effect; inconclusive = small, poorly fitted or top-dose-only effect; inactive = no such curve, though single readings can be large or run the other way.

Assay: BET inhibitor-based combinations targeting novel dependencies in MECOM-rearranged (r) AML: SET-2 cell line (AID 2202231); note: nearly all actives have a fitted effect of over 35% in size;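 for viability: plate controls were DMSO treated cells for no effect and wells without cells for full effect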
Details: SET-2 AML cells viability, CellTiter-Glo luminescence, 48 h; viability: stronger effect = lower value, series mostly up to about 46 µM
In short: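 A 48 hr incubation preceded viability reading by CellTiter-Glo, with 15 min room-temperature development. Dose series had 11 points; normalization used DMSO and empty wells; AUC was computed and mean-centered per line as Z-AUC.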
Potency is the fitted concentration of half-maximal effect.

Structure (SMILES) | Potency | viability
CCCCCCCOc1ccc(CCC(N)(CO)CO)cc1C(F)(F)F | 18.6 µM (active) | –
CC(C)n1ncnc1-c1cn2c(n1)-c1ccc(O[C@@H](C)C(N)=O)cc1OCC2 | – | 99% (inactive)
C[C@@H]1C(=O)OC2[C@H](O)[C@]34[C@H]5C[C@@H](C(C)(C)C)[C@]36[C@@H](OC(=O)[C@@H]6O)O[C@@]4(C(=O)O5)[C@]21O (stereo partly drawn) | – | 115% (inactive)
Fc1cccc(-n2cnc3c(NCc4nc5c(F)c(F)ccc5[nH]4)nc(N4CCOCC4)nc32)c1 | 0.372 µM (active) | –
CN1CCN(C(=O)[C@H]2[C@@H](C(=O)O)[C@H]3CC[C@@H]2O3)CC1 | – | 113% (inactive)
Cn1cc(/C=C/C(=O)c2cccc(F)c2)cc1/C=C/C(=O)NO | 1.48 µM (active) | –
Cc1c(F)cccc1NC(=O)Nc1ccc(Cl)c(S(=O)(=O)[C@H]2CCCNC2)c1O | – | 112% (inactive)
C[C@H]1CC2[C@@H]3CCC4=CC(=O)C=C[C@]4(C)[C@@]3(F)[C@@H](O)C[C@]2(C)[C@@]1(O)C(=O)CO (stereo partly drawn) | – | 115% (inactive)
Cc1ccc(C(=O)N(CCCN)[C@@H](c2nc3cc(Cl)ccc3c(=O)n2Cc2ccccc2)C(C)C)cc1 | 0.105 µM (active) | –
C[C@]12CCC3=C4CCC(=O)C=C4CC[C@H]3[C@@H]1CC[C@@]2(O)CC#N | – | 108% (inactive)
c1ccc2[nH]c(-c3cscn3)nc2c1 | – | 111% (inactive)
C[C@H](NC(=O)c1c(N)nn2cccnc12)c1cc2cccc(C#Cc3cnn(C)c3)c2c(=O)n1-c1ccccc1 | – | 101% (inactive)
Cc1c(C(=O)Nc2ccc(Oc3ccnc4[nH]cc(-c5ccccc5)c34)c(F)c2)c(=O)n(-c2ccc(F)cc2)n1C | – | 96.3% (inactive)
